# OTUD3 block: human OTUD3 deubiquitinase inhibition; Q5T2D3; purified OTUD3, Ub-rhodamine fluorescence, 2 h; inhibition, % at 25 µM; 47,000 tested, 0.7% active
# Target sequence (Q5T2D3 whole entry, looked up): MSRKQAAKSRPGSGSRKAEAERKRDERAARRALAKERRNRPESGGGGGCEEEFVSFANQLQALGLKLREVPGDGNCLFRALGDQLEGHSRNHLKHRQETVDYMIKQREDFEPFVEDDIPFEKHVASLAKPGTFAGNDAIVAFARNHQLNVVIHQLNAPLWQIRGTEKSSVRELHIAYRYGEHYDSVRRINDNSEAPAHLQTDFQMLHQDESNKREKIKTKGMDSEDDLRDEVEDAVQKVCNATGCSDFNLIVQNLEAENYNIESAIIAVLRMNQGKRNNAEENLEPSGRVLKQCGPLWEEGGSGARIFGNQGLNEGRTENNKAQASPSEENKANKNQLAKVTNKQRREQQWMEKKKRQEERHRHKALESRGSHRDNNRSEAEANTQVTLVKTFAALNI
# UCHL1 block: inhibitors of human UCHL1 deubiquitinase | P09936 | purified UCHL1, Ub-rhodamine cleavage fluorescence | inhibition, % at 20 µM | 47,000 tested, 0.2% active | AID 1645859
# USP7 block: human USP7 deubiquitinase inhibition | Q93009 | purified USP7, Ub-rhodamine cleavage fluorescence | inhibition, % at 20 µM | 47,000 tested, 0.3% active | AID 1645854
# Numbers stand for hits; i = inactive. Compounds with a hit are over-represented: about 0.83% of the library has one in this group of screens. Rule as the data show it: active = inhibition above about 30%; inactive = the rest.
SMILES,OTUD3 block,UCHL1 block,USP7 block
Nc1nccnc1C1CN(C(=O)c2ccc3c(c2)CCCC3)CCO1 (stereo not drawn),i,i,i
Cc1ccc(C(=O)O)cc1NC(=O)C(Sc1cccc(NC(=O)c2ccccc2C)c1)c1ccccc1 (stereo not drawn),49,i,i
COc1ccc(O)c(C(=O)c2cnc3c(c2)c(C)nn3-c2ccc(C)cc2)c1,i,i,i
O=C(Nc1cccc(C(F)(F)F)c1)c1nn(C2CCS(=O)(=O)C2)c2c1CCCC2 (stereo not drawn),i,i,i
CCn1c(CNc2ccc(Cl)cc2)nnc1SCC(=O)Nc1ccccc1,i,i,i
CCOC(=O)c1ccc(Oc2nc(C)nc3sc(C)c(C)c23)cc1,i,i,i
CC/C=C\C/C=C\C/C=C\CCCCCCCC(=O)O,73,35,41
C[C@@H](C(=O)NCCCc1ccccc1)N1C(=O)N2CCc3c([nH]c4ccccc34)[C@@]2(C)C1=O,i,i,i
Cc1nn(-c2ccccc2)c2c1C1(C(=O)Nc3ccccc31)C(C#N)=C(N)O2 (stereo not drawn),i,i,i
COCCNC(=O)Cn1c(=O)n(Cc2ccc(C(=O)NCc3ccc(C)cc3)cc2)c(=O)c2ccccc21,47,i,i
Cc1ccc(NC(=O)C2CCN(C(=O)c3cc(-c4ccncc4)n[nH]3)CC2)cc1Cl,39,i,i
CC(C(=O)Nc1ccc([N+](=O)[O-])cc1Cl)N1CCN(C(c2ccccc2)c2ccccc2)CC1 (stereo not drawn),i,i,i
COc1cc(C)ccc1NC(=O)COc1cccc2c1OC(C)(C)C2,i,i,i
COc1cccc2c1OCC(NS(=O)(=O)c1cc(C)ccc1C)C2 (stereo not drawn),82,i,i
Cn1ncc2c(Nc3ccccc3)nc(NCCc3ccccc3)nc21,i,i,i
CC(C)=CCC/C(C)=C/CC/C(C)=C/COc1c(O)cc(C=O)c(C=O)c1O,84,92,93
CCCn1c(=O)c(-c2ccc(C(=O)NCc3ccc(OC)cc3)cc2)nc2cccnc21,i,i,31
COc1cc(C2CCN(S(=O)(=O)c3ccc(F)cc3)CC2)on1,i,i,i
O=C(OC(C(=O)Nc1ccc(F)cc1)c1ccccc1)c1ccc2c(=O)n3c(nc2c1)CCCCC3 (stereo not drawn),i,i,i
CC1Cc2ccccc2N1C(=O)c1coc(NC(=O)c2ccco2)n1 (stereo not drawn),i,i,i
COc1c(O)c(O)c2c(=O)cc(-c3ccc(O)cc3)oc2c1OC,46.1,i,i
COc1ccc(OC)c(NC(=O)c2ccc(-n3nnnc3SC)cc2)c1,i,i,i
N#Cc1cccc(NC(=O)COC(=O)c2n[nH]c3ccccc23)c1,i,i,i
Cc1nn(-c2ccc(F)cc2)c(C)c1S(=O)(=O)N1CCN(c2ccccn2)CC1,i,i,35.7
Cc1ccc(-c2nnc(SCc3noc(CCC(=O)Nc4ccccc4)n3)o2)cc1,i,i,i
SMILES,OTUD3 block,UCHL1 block,USP7 block
O=C(NCC1CC1)C1CCCN(c2ccc(-c3ccccc3)nn2)C1 (stereo not drawn),30,i,i
O=C(NCc1ccc(F)cc1)c1cccc(Nc2nc3ccccc3n3cnnc23)c1,67,i,i
O=C(NCc1ccc(F)cc1)c1cnc2ccccc2n1,i,i,i
C[C@@H]1/C=C/CC/C=C/C(=O)[C@H](C)[C@@H]2CC[C@@H](C)[C@@](O)(O2)C(=O)C(=O)N2CCCC[C@H]2C(=O)O[C@H]([C@H](C)C[C@@H]2CC[C@@H](O)[C@H](O)C2)CC1,43,i,i
CO[C@H]1C[C@@H]2CC[C@@H](C)[C@@](O)(O2)C(=O)C(=O)N2CCCC[C@H]2C(=O)O[C@@H]([C@H](C)C[C@@H]2CC[C@@H](O)[C@H](OC)C2)CC(=O)[C@H](C)/C=C(\C)[C@@H](O)CC(=O)[C@H](C)C[C@H](C)/C=C/C=C/C=C/1C,i,i,i
O=C(CC1CC1)N1CCOC2(CCCN(c3ncc(F)cn3)C2)C1 (stereo not drawn),i,i,i
O=c1sc2ccccc2c(=O)n1Cc1cccc(C(F)(F)F)c1,i,i,i
CS(=O)(=O)n1nc(NCc2ccc(F)cc2)nc1NCc1ccc(F)cc1,33.5,i,i
Nc1ccc2oc(-c3cccc(-c4nc5cc(N)ccc5o4)n3)nc2c1,39.7,i,i
Cc1ccc(Sc2c(C(F)(F)F)[nH]n(-c3ccccc3)c2=O)cc1,i,i,i
N#C/C(=C/c1ccc(OCc2cccc(C(=O)O)c2)cc1)c1ccccc1,i,i,i
Cc1ccc(NC(=O)c2cc(-c3ccncc3)n[nH]2)cc1Cl,i,i,i
O=C(/C=C/c1ccc(OCc2cccc(Cl)c2)cc1)NC1CCCC1,i,i,i
COc1ccc(NC(=O)c2ccc(-n3nnnc3SC)cc2)cc1Cl,87,i,i
Cc1ccc(-c2nnc(-c3ccc(C(=O)NC4CCOc5ccccc54)cc3)o2)cc1 (stereo not drawn),i,i,i
CCOc1ccccc1NC(=O)Cn1c(=O)n(CCCC(=O)NCc2ccc(C)cc2)c(=O)c2sccc21,i,i,36
CCCCCCCCCCCCCCCCCC(=O)N[C@@H]1C[C@@H](O)[C@@H](O)NC(=O)[C@@H]2[C@@H](O)[C@@H](C)CN2C(=O)[C@H]([C@@H](C)O)NC(=O)[C@H]([C@H](O)[C@@H](O)c2ccc(O)cc2)NC(=O)[C@@H]2C[C@@H](O)CN2C(=O)[C@H]([C@@H](C)O)NC1=O,i,i,i
Cc1cc(C)cc(NC(=O)N2CCC(c3nc4cccnc4n3C)C2)c1 (stereo not drawn),i,i,i
O=C(O)C1C(C(=O)Nc2ccccc2)C2(c3ccccc3)C(=O)C1(c1ccccc1)C(c1ccccc1)=C2c1ccccc1 (stereo not drawn),64,i,66
CCCCCCCC1OC(=O)Cc2cc(O)c(O)c(O)c21 (stereo not drawn),92,63,75
CCCCC[C@H](O)/C=C/C=C/CCCCCCCC(=O)O,i,i,i
COc1cc(O)c2c(O)c3c(cc2c1)C[C@@]1(O)CC(=O)C(C(N)=O)=C(O)[C@@]1(O)C3=O,45.7,70.5,65.2
O=S(=O)(c1cccc(F)c1)N1CCN(c2nnnn2-c2ccccc2)CC1,40.9,i,i
CCN(Cc1ccccc1)S(=O)(=O)c1ccc(C(=O)Nc2ccc3c(c2)OCCO3)cc1,i,i,i
COc1ccc(C(=O)N2CCC3(CC2)CO[C@H]([C@@]2(C)CC[C@@H](C(C)(C)O)O2)C3)cc1,i,i,i
SMILES,OTUD3 block,UCHL1 block,USP7 block
c1cc(-c2noc(-c3ccoc3)n2)cc(-c2ccn[nH]2)c1,i,i,i
COC(=O)CC1CC2=C(C(=O)c3c(O)cccc3C2=O)C(C)O1 (stereo not drawn),i,i,i
CCOc1ccc2nc(C(=O)NCc3ccc4c(c3)OCO4)cn2n1,i,i,i
O=C(Nc1cccc(Cl)c1)c1nnc(C(=O)N2CCCC(C(=O)NC3CC3)C2)s1 (stereo not drawn),i,i,i
CS(=O)(=O)c1ccc(COc2ccc(-c3ncc(S(C)(=O)=O)c(-c4cccc(C(F)(F)F)c4)n3)cc2)cc1,i,i,i
CC(C)=CCC/C(C)=C/CC/C(C)=C/Cc1c(C)cc(O)cc1O,i,i,i
Cc1cc(C)c2cc(CN(CCc3ccccc3)C(=O)Nc3ccccc3)c(=O)[nH]c2c1,i,i,i
C=C1Nc2ccccc2C(=O)N1c1cccc(NC(=O)c2ccc(C)cc2)c1,i,i,i
Cc1cc(O)c2c3c(c(O)c4c(c13)O[C@@H](C)C4(C)C)C(=O)C2=O,i,i,i

# Source: PubChem BioAssay (Buhrlage Lab, Dana-Farber Cancer Institute and Novartis Institutes for BioMedical Research (Cambridge, Mass))
